Source: PubChem BioAssay (National Center for Advancing Translational Sciences (NCATS))
Pf Dd2 growth: qHTS Primary assay for Inhibitors of Plasmodium falciparum Dd2 growth in vitro. P. falciparum Dd2 growth, SYBR Green, 72 h. Potency, µM (titrated, usually from 28.9 µM), for the others: at the top dose activity, negative = inhibition, hits mostly inhibitors. actives 4.3% (n = 120,000). AID 1347417, 2020; active = well fitted inhibition curve with a large enough effect;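 also: plate controls were DMSO vehicle for no effect and reference drug for full effect; nearly all actives have a fitted effect of over 65% in size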
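Readout: SYBR Green fluorescence, 485 nm excitation, 535 nm emission, after ~16 h lysis at 37C. Before that, Dd2-infected red cells (2.5% hematocrit) grew 72 h with compound, 29 uM top final concentration.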
Numbers without * were called inactive; i = inactive; [ ] = dose if it differs, or a comment. The full list was thinned out, with hits kept by preference. Potency is read from the fitted curve at half-maximal effect.

SMILES | Pf Dd2 growth
Cc1coc2c(C)c3oc(=O)c(CCC(=O)NCCc4ccc(Cl)cc4)c(C)c3cc12 | -3.4%
CN(C)[C@@H]1C[C@H](Cn2cc(-c3cccnc3)nn2)[C@@H](O)[C@H]1O | 60.2%[44.1 µM]
COc1cc(OC)c(NC(=O)c2ccc3c(c2)N(Cc2ccc(C)cc2)CCS3)cc1Cl | 11.2µM*
COc1ccccc1N1CCN(Cc2ccc(=O)n(C)c2)CC1 | 3.6%
CN(CCc1nc2ccc(Cl)cc2[nH]1)c1cc(C2CC(O)C2)nc(N)n1 (stereo not given) | i
NCc1cc(NC(=O)c2ccccn2)cc(C(=O)N2CC[C@H]3CNC[C@H]32)c1 | 2.1%
CC(C)(C)C1CCC2(CC1)NC(=O)N(CC(=O)NCCCc1ccccc1)C2=O (stereo not given) | -7.7%
Cn1nc(CC2CCN(c3cc(N)ncn3)CC2)n(-c2ccccc2)c1=O | 10.5%
CN1CC(=O)N(c2ccccc2F)Cc2c(NC3CCCC3)ncnc21 | 28.0%[44.1 µM]
COc1ccc(Nc2cnc3ccc(-c4ccc(OC)c(OC)c4)nn23)cc1OC | i
CN(C)CCN1CC2(CCCN(C(=O)CCc3cc(=O)[nH]o3)C2)CCC1=O (stereo not given) | -20.0%
CCCC(=O)Nc1cc(C)c(O)c(-c2nc3ncccc3o2)c1 | 11.0%
CCOC(=O)c1ccccc1NC(=O)c1cc2ccc3cccnc3c2[nH]1 | -14.4%
O=C1NC2(CN(CC3CCCCC3)C2)Oc2ccccc21 | -2.1%[44.1 µM]
O=C1CCN(C(=O)C2CCN(C(=O)Cc3c[nH]c4ccccc34)CC2)CCCCCCN1 | i
COc1ccc(C(=O)N2CC(=O)Nc3ccc(Br)cc3C2c2ccc(F)cc2)cc1OC (stereo not given) | -24.4%
O=C(c1cc2ccc3cccnc3c2[nH]1)N1CCCCC1 | 6.8%
Cc1ccccc1NS(=O)(=O)c1ccc2c(c1)NC(=O)CCS2 | -7.9%
Cc1ccc(-c2cn(C3CN(C(=O)C(C)CN4CCOCC4)C3)nn2)cc1 (stereo not given) | -15.1%
COc1cc2c(cc1OC1CCCC1)NC(=O)C21CCN(c2ncc(F)cn2)CC1 | i
COc1cccc(N2C(=O)NC(=NC3CCCC3)C23CCN(CC2CC2)C3)c1 (stereo not given) | -7.0%
COc1ccccc1C(=O)N1C[C@@H]2CCCN3CCC[C@@H]([C@H]23)[C@H]1CCCC(=O)N1CCOCC1 | 12.7%
COCCN1CC2(CCCN(C(=O)CCc3cccc(F)c3)C2)CCC1=O (stereo not given) | -5.9%
O=C1NC2(CCN(C(=O)c3cccnc3)C2)N=C1c1ccccn1 (stereo not given) | 15.7%[44.1 µM]
CCOc1cc(C(=O)N2CCC[C@H]2c2nc(-c3ccc(C)cc3)no2)cc(OCC)c1OCC | i
SMILES | Pf Dd2 growth
COc1cccc(OCCCCn2c(-c3ccc(Cl)cc3)nc3ccccc3c2=O)c1 | 10µM*
COc1ccc(CN2CCC3(CC2)CC(C)=NO3)cc1 | -18.2%[44.1 µM]
COCC(=O)N1CCC2(CC1)C(=O)Nc1cc(Oc3ccccc3)c(OC)cc12 | i
CCOc1ccccc1NC(=O)N1CCCCCCN(C)C(=O)[C@H]2CCC[C@H]21 | 11.2µM*
O=C(c1cc2ccc3cccnc3c2[nH]1)N1CCN(c2cccc(Cl)c2)CC1 | i
Cc1cnc(C(=O)N2CCCC(CCc3cccc(F)c3)C2)cn1 (stereo not given) | 2.0%
COc1cc2c(cc1OC1CCCC1)NC(=O)C21CCN(c2nc(C)cc(C)n2)CC1 | 11.2µM*
Cc1ccc(C(=O)NCCOc2nonc2C)cc1N1CCNC1=O | 16.6%
Cc1ccc(NC(=O)C2CCN(S(=O)(=O)c3cccs3)CC2)cc1 | -19.8%
COc1cc2c(cc1CCc1ccccc1)N(C(=O)CC(C)C)CC21CCN(C(C)=O)CC1 | 3.98µM*
CC(=O)N1Cc2ccccc2CC2(CCCN(C)C2)C1 (stereo not given) | -7.2%[44.1 µM]
Cc1ccc(-c2nnc(Nc3cccc(Cl)c3)c3ccccc23)cc1S(=O)(=O)NCC1CCCO1 (stereo not given) | 10µM*
COc1ccccc1C(=O)Nc1ccc(C(O)[C@H]2COCC(=O)N2)cc1 (stereo not given in full) | -3.0%[44.1 µM]
COCCC(=O)N[C@@H]1CN(Cc2ccccn2)C[C@H]1CN(C)C | -6.5%
COc1cccc([S+](=O)([O-])N2CCC3(CC2)C(=O)NN=C3C2CC2)c1 | 9.3%
Cn1cnc(S(=O)(=O)N2CCC3(CC2)CC(CC(=O)N2CCCC2)CCO3)c1 (stereo not given) | 20.6%
CCCC(=O)N1CCC2(CC1)SCC(=O)N2c1ccc(Cl)cc1 | -4.0%
CNc1ccc(C(=O)N2CCC3(CCCNC3)C2)cc1 (stereo not given) | -15.4%
COc1cc(Cl)c(C)cc1NC(=O)c1ccc(CN2C(=O)CCn3nc(C)cc32)cc1 | -3.4%
CCc1ccc(C(=O)N2CCC3(CC2)OCC(C(=O)NC2CC2)N3C(=O)c2cccc(C)c2)cc1 (stereo not given) | i
Cc1noc(C)c1CC(=O)N1[C@H]2CC[C@@H]1c1cnc(-c3ccc(F)cc3)nc1C2 | -15.8%
COc1ccc(OCC(=O)Nc2ccc(-c3nc4cc(Cl)ccc4o3)cc2)cc1 | 4.5%
COc1ccc(C(=O)N2CCC(N3C(=O)C(OC)C34CCOCC4)CC2)c(OC)c1 (stereo not given) | -0.6%
CC(c1cccs1)N(C)Cc1ccnn1C (stereo not given) | 25.7%[44.1 µM]
O=[S+]1([O-])NCC2(CCN(CC3CCOCC3)C2)Oc2ncccc21 (stereo not given) | 12.9%
SMILES | Pf Dd2 growth
COc1cccc(-c2cn3c(n2)N(C(=O)C2CCCC2)CCC3)c1 | 8.91µM*
CCOc1ccc(-c2ccc(NS(=O)(=O)c3ccc(C)cc3)cc2)nn1 | 10µM*
COc1cccc(CC(=O)N2CCC3(CC2)CC(N(C2CC2)S(C)(=O)=O)CCO3)c1 (stereo not given) | i
CCn1c(=O)c2cc(C(=O)NCCCN3CCC(C)CC3)sc2c2ccccc21 | i
CCC(C)c1ccc(OCC(=O)Nc2ccc(-c3nc4ncccc4o3)cc2)cc1 (stereo not given) | 10µM*
O=C(NCC1CC1)c1noc(-c2ccccc2F)n1 | i
CS(=O)(=O)c1ccc(CN2CC[C@@H](c3ccc4ccccc4c3)[C@H](O)C2)cc1 | -18.2%
O=c1oc2c3c(ccc2c2ccccc12)OCN(Cc1ccc(Cl)cc1)C3 | 10µM*
CN(Cc1ccccc1)C1CCOC2(CCN(C(=O)NC3CCCC3)CC2)C1 (stereo not given) | 6.31µM*
COc1ccc(NC2=C(c3ccc(C(F)(F)F)cc3)C(=O)c3ccccc32)cc1 | 0.447µM*
Cc1cn2nc(C(=O)NC3CCCCC3)cc2c(N2CCCC2)n1 | 10µM*
O=C1CC(c2ccccc2)N(S(=O)(=O)c2cccc3cccnc23)CCCCCCN1 (stereo not given) | -7.9%
CC(C)N(C)Cc1nnnn1CC(=O)NCc1cn[nH]c1-c1ccc(F)cc1 | 2.5%
O=C(c1ccccc1F)N1CCc2nc(-c3ccc(Cl)cc3)nc(-c3ccccc3)c2C1 | i
Cc1ccc(S(=O)(=O)N2CCC3(CC2)SCC(=O)N3Cc2ccco2)cc1 | i
O=C(C[C@@H]1C[C@H]2O[C@H](CNCc3ccccc3C(F)(F)F)[C@@H](O)[C@H]2O1)N1CCC(F)(F)C1 | 26.4%
Cc1ncc2n1C(=O)N(C1CCN(Cc3cccnc3)CC1)C2 | 12.7%[44.1 µM]
COc1ccccc1C(=O)N1CCC2(CC1)c1nccn1-c1ccccc1CN2CC(C)C | 0.891µM*
O=C(c1cc2ccc3cccnc3c2[nH]1)N1CCN(c2ccc(Cl)cc2)CC1 | -21.5%
CC(NC(=O)c1cc2c(s1)CCN(C(=O)c1ccccc1)C2)c1ccc(F)cc1 (stereo not given) | -1.5%
